Experimental findings from PubChem BioAssay (NCATS) are described below.

A short description of test [1]: P-glycoprotein substrates identified in KB-8-5-11 adenocarcinoma cell line, qHTS therapeutic library screen (AID 1346987). Note: nearly all actives have a fitted effect of over 65% in size. In a few lines: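 Luminescence from CellTiter-Glo, read 5 min after addition, quantified survival of KB-8-5-11 (P-gp-overexpressing) cells exposed to compounds for 72 h. AC50 was derived from concentration-response curves.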
A general note: qHTS replaces the single test concentration by a dilution series.

Test [2] can be described thus: qHTS of pediatric cancer cell lines to identify multiple opportunities for drug repurposing: Primary screen for TC32 cells (AID 1347089). Note: nearly all actives have a fitted effect of over 60% in size. In a few lines:
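qHTS, TC32, 48 h drug treatment, CellTiter-Glo luminescence as a proxy for metabolically active cells; primary top concentration 46 µM (MIPE 11-pt, NPC 8-pt); confirmatory 11-pt.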

Test [3] can be described thus: NS1 protein of Zika virus - qHTS assay to identify small molecule inhibitors in human HEK 293 cells (AID 1347053). Note: nearly all actives have a fitted effect of over 55% in size. In a few lines:
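Compound-treated (1 h pre-infection) HEK 293 cells infected with ZIKV MR766, MOI = 0.5; after 24 h at 37 C, NS1 read by TR-FRET; data normalized to uninfected and infected controls.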

Values joined by “and” are separate entries in the source; they are usually repeats but may differ in a detail not shown here. Equal entries are not always repeated. Inconclusive results are not listed. Entries that show only a call come without a potency. Where a structure was tested more than once in an assay, its records may differ in their call. Active and inactive are the calls of the source. Calls come from the whole dose curve; as a rule, active = well fitted curve in the direction sought with a large enough effect; inconclusive = small, poorly fitted or top-dose-only effect, or another doubt; inactive = no such curve, though single readings can be large; an effect the other way counts as inactive or inconclusive.
Potency is the fitted concentration of half-maximal effect.

Regarding `CCC=CC[C@H]1C(=O)CC[C@@H]1CC(=O)OC`, the Potency entry in test [1] and in test [2] was “inactive” throughout.

`CCC(=O)N1CCN(c2ccc(-n3c(=O)ccc4cnc5ccc(-c6cnc7ccccc7c6)cc5c43)cc2C(F)(F)F)CC1`: the Potency was 41.8 nM (active) and 133 nM (active) in test [1]; 73.9 nM (active) in test [2].

As for `COc1ccc2cc1Oc1ccc(cc1)C[C@H]1c3cc(c(OC)cc3CCN1C)Oc1c(OC)c(OC)cc3c1[C@H](C2)N(C)CC3`, the Potency result in test [3] was “inactive”.

As for `Fc1ccc(CNc2ncnc3ccc(F)cc23)cc1`, the Potency entry in test [3] was “inactive”.

As for `Cc1csc(-c2nnc(Nc3ccc(Oc4ncccc4-c4ccnc(N)n4)cc3)c3ccccc23)c1`, the Potency entry in test [3] is “inactive”.

Regarding `Cc1cnc(CNC(=O)c2c(=O)c3ccc(N4CCCN(C)CC4)nc3n3c2sc2ccccc23)cn1`, in test [3], the Potency entry was “inactive”.

As to `CNC1[C@H](O)C(O[C@@H]2C(O)C(O[C@H]3O[C@H]([C@@H](C)NC)CC[C@H]3N)[C@@H](N)C[C@H]2N)OC[C@]1(C)O` (stereo partly specified), in test [3], the Potency entry was “inactive”.

Regarding `CN1CCC[C@H]1CCO[C@](C)(c1ccccc1)c1ccc(Cl)cc1`, the Potency entry in test [3] and in test [2] was “inactive” in each case.

For `O=C1NC(=O)C(=Cc2ccc(-c3ccc(F)cc3O)o2)S1`, the Potency result in test [3] and in test [2] was “inactive” each time.

With `O=c1[nH]nc(OCCCc2ccc(Cl)cc2)c(NCc2cccnc2)c1Br`, the Potency entry in test [3] is “inactive”.

`COc1c(C)cnc(Cn2cnc3c(Cl)nc(N)nc32)c1C`: the Potency result in test [3] is “inactive”.

Regarding `Cc1[nH]c(C=C2C(=O)Nc3ccc(S(=O)(=O)N(C)c4cccc(Cl)c4)cc32)c(C)c1C(=O)N1CCN(C)CC1`, the Potency entry in test [3] was “inactive”.

For the molecule `CCCCC[C@H](O)C=C[C@H]1[C@H](O)CC(=O)[C@H]1CC=CCCCC(=O)O`, the Potency entry in test [1] and in test [2] was “inactive” throughout.

For `CC=C(C(=CC)c1ccc(O)cc1)c1ccc(O)cc1`, the Potency result in test [3] and in test [2] was “inactive” each time.

For the molecule `O=C(CCCN1CCN(c2ccc(F)cc2)CC1)NC1c2ccccc2CSc2ccccc21` (stereo unspecified), in test [3], the Potency entry was “inactive”.

For `CC(=O)OCC(=O)[C@@]12OC(C)(C)O[C@H]1C[C@H]1[C@@H]3C[C@H](F)C4=CC(=O)C=C[C@]4(C)[C@@]3(F)[C@@H](O)C[C@@]12C`, the Potency entry in test [3] and in test [2] was “inactive” in each case.

For `COc1ccc(-c2cc3nccn3c(Nc3ncccc3C(N)=O)n2)cc1OC`, the Potency entry in test [3] and in test [2] was “inactive” throughout.

Consider `CCCCC(C=O)NC(=O)C(CC(C)C)NC(=O)OCc1ccccc1` (stereo unspecified), for which the Potency result in test [3] was “inactive”.

Consider `C[C@@H]1O[C@@H](O[C@H]2CC[C@@]3(C)[C@H](CC[C@@H]4[C@H]3C[C@@H](O)[C@]3(C)[C@@H](C5=CC(=O)OC5)CC[C@]43O)C2)C[C@H](O)[C@@H]1O[C@H]1C[C@H](O)[C@H](O[C@H]2C[C@H](O)[C@@H](O)[C@@H](C)O2)[C@H](C)O1` (stereo in doubt), for which the Potency in test [3] is 136 nM (active); in test [2], 380 nM (active).

Turning to `COc1cc2nc(-c3cc(F)ccc3O)nc(N[C@@H]3CNC[C@@H]3C(C)(C)O)c2cc1OC`, in test [3], the Potency is 9350 nM (active).

In the case of `CN1CCc2c(n(Cc3ccc(C(=O)NO)cc3)c3ccccc23)C1`, the Potency entry in test [3] and in test [2] was “inactive” each time.

On to `O=C1NC(=O)C(c2cnc3ccccn23)=C1c1cn2c3c(cccc13)CN(C(=O)N1CCOCC1)CC2`, for which, in test [3], the Potency is 590 nM (active).

In the case of `Cc1nn(Cc2ccccc2Cl)c(C)c1CN(C)CC(O)COc1ccc(Cl)cc1` (stereo unspecified), the Potency result in test [3] and in test [2] was “inactive” each time.

Take `C[C@]12CCC3=C4CCC(=O)C=C4CC[C@@H]3[C@H]1CC[C@@]2(O)CC#N`: the Potency result in test [3] and in test [2] was “inactive” throughout.

With `Cc1cn([C@@H]2C[C@@H](O)[C@H](CO)O2)c(=O)[nH]c1=O`, the Potency result in test [3] and in test [2] was “inactive” in each case.

Take `CCCCC(F)(F)[C@@]1(O)CC[C@H]2[C@H](CC(=O)[C@@H]2CCCCCCC(=O)O)O1`: the Potency result in test [3] and in test [2] was “inactive” in each case.

Turning to `CNC(=O)c1cc(Oc2ccc(NC(=O)Nc3ccc(Cl)c(C(F)(F)F)c3)c(F)c2)ccn1`, in test [1], the Potency entry was “inactive and 16.4 µM (active)”. Also, in test [2], the Potency result was “inactive”.

As to `Nc1ncnc2c1c(-c1cccc(OCc3ccccc3)c1)cn2C1CC(CN2CCC2)C1` (stereo unspecified), the Potency result in test [3] is “inactive”. Further, in test [2], the Potency was 9300 nM (active).

For the molecule `COc1ccc2nc3cc(Cl)ccc3c(Nc3cc(CN4CCCC4)c(O)c(CN4CCCC4)c3)c2n1`, the Potency entry in test [3] and in test [2] was “inactive” each time.

In the case of `O=C(O)Cc1cccc(OCCCN(Cc2cccc(C(F)(F)F)c2Cl)CC(c2ccccc2)c2ccccc2)c1`, the Potency result in test [3] and in test [2] was “inactive” throughout.

With `C[C@@H]1[C@H](C)CC[C@]2(C(=O)O)CC[C@]3(C)C(=CC[C@@H]4[C@@]5(C)CC[C@H](O)C(C)(C)[C@H]5CC[C@]43C)[C@@H]12`, the Potency entry in test [3] is “inactive”. Further, the Potency in test [2] is 19000 nM (active).

Consider `O=[N+]([O-])c1ccc(Nc2ccccc2-c2ccccc2)c2nonc12`, for which, in test [3], the Potency entry is “inactive”.
